This note sets out measurements from PubChem BioAssay.

The structures appear in SMILES notation. Active and inactive are the calls of the source.

Experiment [1] has as its system Plasmodium falciparum Sir2 (PF13_0152, Sir2A). The experiment in a line: pfSir2 binders on small-molecule microarrays, primary screen, biochemical, small-molecule microarray, 635 nm fluorescence (AID 1098).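 Note: score merges spot fluorescence intensity with its signal-to-noise ratio.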 To be noted: small-molecule microarray binding, fluorescence 635 nm; higher = more signal.
The nature of experiment [2]: small-molecule microarray binders of probe aDKK1, primary screen, biochemical, biotinylated probe, 635/667 nm fluorescence (AID 1099).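 Note: score merges 667nm spot fluorescence with signal to noise across triplicate slides; reference of the scale not given here.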 To be noted: higher = more signal.
A short description of experiment [3]: small-molecule microarray binders of probe aCHRDL2, primary screen, biochemical, biotinylated probe, 635/667 nm fluorescence (AID 1100). As to conditions: higher = more signal.
The nature of experiment [4]: splicing luciferase reporter signal modulators, primary screen, spliceosome inhibition project, cell-based, HEK293, splice +/- reporter (AID 1101).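 Note: HEK293 cells carrying a splicing-competent luciferase reporter gene; test concentration not given here.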 To be noted: luminescence, 24 h, higher = more signal, called active from +8 up or from −8 down. Background: A reporter such as luciferase makes a cellular process visible.
For experiment [5], the target named is Fibroblast growth factor 10 (Homo sapiens) (UniProt O15520). The experiment in a line: FGF10 binders on small-molecule microarrays, primary screen, biochemical, small-molecule microarray, 635 nm fluorescence (AID 1102). To be noted: FGF10 binding, fluorescence 635 nm, higher = more signal.
Experiment [6] concerns glycogen synthase kinase-3 (GSK3A per assay name; protocol says GSK3B). The experiment can be described thus: GSK3 binders on small-molecule microarrays, primary screen, biochemical, small-molecule microarray, 635 nm fluorescence, GSK3A (AID 1103). Note: the record names both GSK3A and GSK3B. To be noted: small-molecule microarray binding, fluorescence 635 nm; higher = more signal.
For experiment [7], the target named is Epidermal growth factor receptor (Homo sapiens) (UniProt P00533). The experiment can be described thus: EGFR binders on small-molecule microarrays, primary screen, biochemical, small-molecule microarray, 635 nm fluorescence (AID 1104).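 Note: score merges 667 nm emission intensity with spot signal to noise over triplicate slides.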 As to conditions: EGFR binding, higher = more signal.
In experiment [8] the target is Follistatin-related protein 3 (Homo sapiens) (UniProt O95633). The experiment in a line: FSTL3 binders on small-molecule microarrays, primary screen, biochemical, small-molecule microarray, 635 nm fluorescence (AID 1105).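 Note: score merges emission near 667 nm and signal to noise per printed spot across three slides.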 To be noted: FSTL3 binding, higher = more signal.
Experiment [9] addresses Dickkopf-related protein 1 (Homo sapiens) (UniProt O94907). The experiment in a line: DKK1 binders on small-molecule microarrays, primary screen, biochemical, small-molecule microarray, 635 nm fluorescence scan (AID 1106).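 Note: score merges emission near 667 nm with signal to noise over three replicate slides.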 To be noted: DKK1 binding, higher = more signal.
Experiment [10] relates to Inhibin beta A chain (activin A). The experiment can be described thus: INHBA (activin A) binders on microarrays, primary screen, biochemical, small-molecule microarray, 635 nm fluorescence scan (AID 1107).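 Note: mouse activin A protein probed at 4.33 µg/mL on printed slides; score merges bound-protein fluorescence near 667 nm with spot signal-to-noise.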 As to conditions: small-molecule microarray binding, higher = more signal.

Chain of Follistatin-related protein 3 (Homo sapiens) (O95633 whole entry, looked up): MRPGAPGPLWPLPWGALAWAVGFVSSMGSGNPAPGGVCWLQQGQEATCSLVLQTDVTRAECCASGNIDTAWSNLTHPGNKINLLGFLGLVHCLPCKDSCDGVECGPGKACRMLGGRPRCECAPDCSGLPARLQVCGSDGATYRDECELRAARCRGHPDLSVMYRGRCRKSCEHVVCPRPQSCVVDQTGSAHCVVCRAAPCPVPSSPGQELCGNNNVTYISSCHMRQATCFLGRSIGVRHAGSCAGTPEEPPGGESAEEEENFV
Chain of Dickkopf-related protein 1 (Homo sapiens) (O94907 whole entry, looked up): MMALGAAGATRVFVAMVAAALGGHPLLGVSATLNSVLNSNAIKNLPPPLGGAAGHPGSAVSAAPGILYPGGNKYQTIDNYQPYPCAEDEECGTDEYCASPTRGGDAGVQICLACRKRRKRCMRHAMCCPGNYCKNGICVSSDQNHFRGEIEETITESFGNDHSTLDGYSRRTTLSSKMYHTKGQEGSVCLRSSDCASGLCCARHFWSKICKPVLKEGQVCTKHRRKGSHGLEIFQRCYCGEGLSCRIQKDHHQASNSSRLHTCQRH
Chain of Epidermal growth factor receptor (Homo sapiens) (P00533 whole entry, looked up): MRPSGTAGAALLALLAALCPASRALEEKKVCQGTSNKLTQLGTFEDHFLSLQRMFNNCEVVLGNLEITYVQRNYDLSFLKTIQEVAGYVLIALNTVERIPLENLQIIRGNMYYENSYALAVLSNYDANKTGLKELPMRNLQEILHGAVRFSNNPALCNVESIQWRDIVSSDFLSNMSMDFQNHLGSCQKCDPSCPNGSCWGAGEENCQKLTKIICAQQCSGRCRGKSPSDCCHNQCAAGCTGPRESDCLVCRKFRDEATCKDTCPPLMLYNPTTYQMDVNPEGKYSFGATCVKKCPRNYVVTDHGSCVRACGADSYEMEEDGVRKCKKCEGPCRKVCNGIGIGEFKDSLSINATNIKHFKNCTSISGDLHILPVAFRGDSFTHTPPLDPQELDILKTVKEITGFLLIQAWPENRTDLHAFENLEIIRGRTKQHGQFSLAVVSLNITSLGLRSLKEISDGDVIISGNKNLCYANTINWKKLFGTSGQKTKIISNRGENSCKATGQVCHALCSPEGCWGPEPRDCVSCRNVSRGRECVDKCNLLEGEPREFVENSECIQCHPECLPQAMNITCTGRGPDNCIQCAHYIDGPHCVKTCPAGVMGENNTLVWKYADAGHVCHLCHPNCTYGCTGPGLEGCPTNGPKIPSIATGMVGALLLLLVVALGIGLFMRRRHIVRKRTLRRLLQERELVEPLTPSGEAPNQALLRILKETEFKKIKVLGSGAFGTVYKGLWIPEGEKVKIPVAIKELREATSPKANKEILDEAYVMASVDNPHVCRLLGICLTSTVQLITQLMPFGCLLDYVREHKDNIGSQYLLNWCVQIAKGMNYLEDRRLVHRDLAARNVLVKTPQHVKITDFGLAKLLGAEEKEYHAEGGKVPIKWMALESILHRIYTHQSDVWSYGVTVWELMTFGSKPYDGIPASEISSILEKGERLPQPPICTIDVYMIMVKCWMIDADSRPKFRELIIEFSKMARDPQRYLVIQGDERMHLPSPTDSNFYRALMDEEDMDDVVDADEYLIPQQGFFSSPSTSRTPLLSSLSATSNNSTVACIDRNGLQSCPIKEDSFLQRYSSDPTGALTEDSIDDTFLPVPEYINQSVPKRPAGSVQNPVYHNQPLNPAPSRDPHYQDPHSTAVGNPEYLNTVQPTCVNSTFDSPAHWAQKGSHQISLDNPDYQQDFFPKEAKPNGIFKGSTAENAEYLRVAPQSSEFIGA
Chain of Fibroblast growth factor 10 (Homo sapiens) (O15520 whole entry, looked up): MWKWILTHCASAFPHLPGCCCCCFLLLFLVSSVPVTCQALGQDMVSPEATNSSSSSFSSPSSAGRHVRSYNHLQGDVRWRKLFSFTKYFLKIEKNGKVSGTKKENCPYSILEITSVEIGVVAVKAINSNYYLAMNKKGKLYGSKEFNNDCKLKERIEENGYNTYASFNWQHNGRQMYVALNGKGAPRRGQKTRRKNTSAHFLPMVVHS

Take `Cc1ccc(S[C@]2(C(=O)NCCCN(C)C)CC(=O)N(Cc3cc(C(F)(F)F)cc(C(F)(F)F)c3)[C@@H]2c2ccc(CO)cc2I)cc1`: the composite z-score in experiment [1] was -0.0355; in [2], 0.703; in [3], 0.879; in experiment [5], -0.833; in experiment [6], -2.21; in [7] it was -1.18. For the same compound, the composite z-score in experiment [8] was -1.71; in experiment [9], -1.53; in experiment [10], 0.835. Further, the z-score in experiment [4] was -0.0675 (inactive).
Take `COC(=O)C[C@H]1O[C@]2(C(=O)N(C)c3ccccc32)[C@@H](C)[C@@H]1[Si](C)(C)F`: the composite z-score in experiment [1] is -0.0042; in experiment [2], -0.113; in experiment [3], -0.583; in experiment [5] it was 0.96; in [6] it was 0.557; in [7], 0.616. In addition, the composite z-score in experiment [8] was 0.774; in [9] it was 0.695; in experiment [10], 0.369. Besides, in [4], the z-score was -1.8 (inactive).
Turning to `C=CC[C@@]1(C(=O)NCCN2CCOCC2)N=C(c2ccc(OCCCO)cc2)O[C@@H]1c1ccccc1N=[N+]=[N-]`, the composite z-score in experiment [1] is 0.241; in experiment [2], 1.09; in experiment [3], 1.03; in experiment [5], 0.0038; in experiment [6] it was -0.142; in experiment [7], 0.539. For the same compound, the composite z-score in [8] is 0.255; in experiment [9], -0.0358; in experiment [10], 1.72. Further, the z-score in experiment [4] was -0.656 (inactive).
`[N-]=[N+]=Nc1ccccc1[C@H]1OC(c2ccc(OCCCO)cc2)=N[C@@]1(CCS(=O)(=O)c1ccccc1)C(=O)NCC(O)CO` (stereo not given in full): the composite z-score in experiment [1] was 1.47; in experiment [2], 0.766; in experiment [3], 0.95; in [5], 1.24; in experiment [6], 0.933; in [7], -0.214. The composite z-score is 0.505 in [8], -0.415 in experiment [9] and 0.899 in [10]. In addition, the z-score in experiment [4] was -0.662 (inactive).
On to `C=CC[C@]1(C(=O)NCCCOC)N=C(c2ccc(OCCCO)cc2)O[C@H]1c1ccccc1CN=[N+]=[N-]`, for which the composite z-score turned out to be 1.17 in experiment [1]; 1.45 in experiment [2]; 1.17 in experiment [3]; 0.944 in experiment [5]; 1.22 in experiment [6]; 0.0673 in experiment [7]. The results for the composite z-score in [8], in experiment [9] and in experiment [10] were 0.612, 0.496 and 1.21, respectively. Moreover, the z-score in [4] is 0.822 (inactive).
With `COc1ccc([C@H]2OC[C@@H]3C[C@@H](Cc4ccccc4)C(=O)N32)cc1`, the composite z-score in experiment [1] was 0.143; in experiment [2], -0.191; in experiment [3], -0.435; in [5], 1.3; in experiment [6] it was 0.228; in [7], 0.424. In addition, the composite z-score in experiment [8] is 0.821; in experiment [9], 0.326; in experiment [10], -0.0187. In addition, the z-score in [4] is 0.247 (inactive).
In the case of `COCCOC(=O)N1C(=O)[C@@]2(c3cc(C#CCCO)ccc31)[C@H](C(=O)N1CCCCCCC1)[C@H]1C(=O)O[C@H](c3ccccc3)[C@H](c3ccccc3)N1[C@@H]2c1ccc(OCCO)cc1`, the composite z-score in experiment [1] was determined as 1.4; in [2], 2.52; in experiment [3], 1.49; in experiment [5], 0.888; in experiment [6], 0.704; in experiment [7], 1.59. Besides, the composite z-score in [8] is 1.55; in experiment [9] it was 1.63; in experiment [10], 1.67. Further, in [4], the z-score is 0.713 (inactive).
Turning to `C=C(/C(=C/C[C@H](OC(C)=O)c1ccccc1OCCO)c1cnc2ccccc2c1)C(C)C`, the composite z-score in experiment [1] is 1.55; in experiment [2], 0.955; in experiment [3] it was -0.269; in experiment [5] it was 0.53; in experiment [6], 0.311; in experiment [7], -0.306. For the same compound, the results for the composite z-score in [8], in [9] and in [10] were 1.04, 0.304 and 1.87, respectively. Besides, in experiment [4], the z-score was 0.0118 (inactive).
For the compound `C[C@@]1([C@@H](NC(=O)c2ccc(-c3ccccc3)cc2)c2ccc(Cl)cc2)C[C@H]1C1CCCCC1`, the composite z-score in [1] worked out at 0.78; in [2], 1.13; in experiment [3] it was 1.07; in experiment [5], 0.575; in experiment [6], 0.787; in experiment [7], 0.0292. Further, the composite z-score in [8] is 0.313; in experiment [9] it was -0.131; in experiment [10], 0.387. In [4], the z-score is -1.82 (inactive).
With `C=C(COC)/C(=C/C[C@@H](OC(=O)c1ccncc1)c1ccc(CO)o1)c1cc(C(=O)OC)ccc1OC`, the composite z-score in experiment [1] is 1.2; in experiment [2], 0.0709; in [3], -0.623; in [5], 1.47; in experiment [6] it was 1.15; in experiment [7], 1.06. In addition, the composite z-score in experiment [8] is 1.48; in experiment [9] it was 1.27; in experiment [10] it was 1.03. Besides, the z-score in [4] was 0.804 (inactive).
For `CN1C(=O)C2C=CC(C(O)C3CC=CCC3)N(N(c3ccccc3)c3ccccc3)C2C1=O` (stereo not given), the composite z-score in [1] is 0.206; in experiment [2], 0.244; in [3] it was 0.944; in experiment [5] it was -0.291; in experiment [6] it was -1.64; in experiment [7], 0.664. For the same compound, the results for the composite z-score in [8], in experiment [9] and in experiment [10] were 0.184, 0.175 and 1.87, respectively. Further, in experiment [4], the z-score is 0.773 (inactive).
Take `CC1CC/C=C\[C@H]2OC34C=CCN(Cc5ccccc5)C(=O)[C@H]3N(CCCO)C(=O)[C@@H]4C2C(=O)O1` (stereo not given in full): the composite z-score in [1] was 0.881; in [2] it was -0.307; in experiment [3] it was 0.45; in experiment [5] it was -1.14; in [6], -0.657; in experiment [7] it was -0.574. The composite z-score was -1.07 in [8], -0.538 in experiment [9] and -0.192 in experiment [10]. Moreover, the z-score in experiment [4] is -0.0477 (inactive).
As to `CC(C)c1ccc(NN2C(C(O)c3ccc(B(O)O)cc3)C=CC3C(=O)N(c4ccccc4)C(=O)C32)cc1` (stereo not given), the composite z-score in experiment [1] was 1.24; in [2], 0.942; in experiment [3], 1.05; in [5], 1.11; in [6], 1.25; in experiment [7], -0.109. For the same compound, the composite z-score is 1.38 in [8], -0.381 in experiment [9] and 0.849 in experiment [10]. The z-score in experiment [4] was 0.844 (inactive).
As to `CCC[C@@H]1C[C@@]1(CCC)[C@@H](NS(=O)(=O)c1cccc2cccnc12)c1ccc(Cl)cc1`, the composite z-score was -0.318 in [1]; 0.916 in [2]; 1.1 in [3]; 0.044 in [5]; -0.594 in experiment [6]; -0.484 in experiment [7]. The composite z-score in [8] was -0.445; in [9] it was -0.35; in experiment [10], 1.04. Besides, the z-score in [4] is 0.109 (inactive).
For `C=C(COC)C(=O)CC[C@@H](OC(C)=O)c1ccc(CO)o1`, the composite z-score was 1.38 in [1]; 0.0244 in [2]; -0.45 in [3]; 1.24 in [5]; 0.139 in experiment [6]; -0.42 in experiment [7]. The composite z-score worked out at 1.52 in experiment [8], 1.48 in [9] and 1.38 in experiment [10]. Also, in experiment [4], the z-score was 0.264 (inactive).
Take `O=C1C2C=CC(C(O)Cc3ccccc3)N(n3cnnc3)C2C(=O)N1Cc1ccccc1` (stereo not given): the composite z-score in [1] was 0.386; in [2], 0.73; in [3], 0.868; in experiment [5] it was 0.33; in experiment [6], 0.0704; in [7] it was -0.216. Moreover, the composite z-score in [8] was -0.294; in experiment [9], -0.387; in experiment [10], 0.825. Moreover, the z-score in experiment [4] was -0.195 (inactive).
For the compound `O=C1O[C@@H](c2ccccc2)[C@@H](c2ccccc2)N2[C@@H](c3ccccc3OCCO)[C@]3(C(=O)Nc4ccccc43)[C@@H](C(=O)Nc3nc4ccccc4s3)[C@H]12`, the composite z-score worked out at 1.02 in experiment [1]; 1.05 in [2]; 0.0859 in experiment [3]; 1.23 in experiment [5]; 1.02 in [6]; 0.383 in [7]. Moreover, the composite z-score turned out to be 0.799 in experiment [8], 0.287 in experiment [9] and 0.33 in [10]. In addition, in [4], the z-score was -1.86 (inactive).
